# This is a sample that favours compounds with a hit; in the whole collection about 7.8% have one here.
# Vaccinia mCherry = inhibitors of vaccinia virus infection (mCherry reporter signal); Vaccinia virus mCherry reporter infection, fluorescence; Potency, µM (doses to about 36.5 µM), for inactives: top-dose activity change, negative = inhibition, most hits filed as inhibitors; 0.63% of 310,000 active; calls by dose curve; tested in A549 cells; also: potency is read from the fitted curve at half-maximal effect; nearly all actives have a fitted effect of over 35% in size
# LASV entry inh = Lassa virus entry inhibition | 1.2% of 300,000 active | Lassa virus pseudotype entry inhibition, cell reporter | Potency, µM (top dose mostly 37.9 µM), for inactives: top-dose activity change, negative = inhibition, usual class: inhibitors; calls by dose curve; tested in HEK293 cells; also: potency is read from the fitted curve at half-maximal effect; nearly all actives have a fitted effect of over 50% in size
# HCMV antiviral = blocks human cytomegalovirus replication; HFF cells, HCMV-luciferase reporter, 72 h; stronger effect = lower value; activity change, negative = inhibition, % at 57.5 µM; 4.5% of 410,000 active; in the data active = activity change below about -60%; inconclusive = no clear call, values can overlap the other calls; inactive = above about -39%
#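 Cell-based, HFFs, 1000 cells/well, 16 h 37C; cpds in DMSO + HCMV-luc, MOI 1 PFU/cell; 72 h 37C; OneGlo luminescence after 5 min RT; norm. to buffer vs Salinomycin 10uM.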
# Marburg entry inh = blocks Marburg virus binding to or entry into cells. 1.8% of 300,000 active. Potency, µM (titrated, usually from 37.8 µM), without a hit: at the top dose activity change, negative = inhibition, most hits filed as inhibitors. Marburg virus pseudotyped entry inhibition, cell reporter; calls by dose curve; tested in HEK293 cells; also: potency is read from the fitted curve at half-maximal effect
# Vaccinia Venus = vaccinia inhibition (Venus reporter); Potency, µM (doses to about 36.5 µM), inactives show at the top dose activity change, negative = inhibition, hits mostly inhibitors; 0.46% of 330,000 active; Vaccinia virus Venus reporter expression, fluorescence; calls by dose curve; tested in A549 cells; also: potency is read from the fitted curve at half-maximal effect; nearly all actives have a fitted effect of over 30% in size
# HCV inhibitor = inhibitors of hepatitis C virus infection; AID 651820; Huh7.5.1 HCVcc-Cre infection, luciferase reporter, 44 h; Potency, µM (doses to about 41.8 µM), for the others: at the highest dose activity change, negative = inhibition, actives largely listed as inhibitors; 3.4% of 340,000 active; active = well fitted inhibition curve with a large enough effect; inconclusive = small, poorly fitted or top-dose-only effect, or another doubt; inactive = no such curve, though single readings can be large or run the other way; also: potency is read from the fitted curve at half-maximal effect
#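 Antiviral activity was scored by luciferase reporter output from cells infected with HCVcc-Cre (~0.5 moi) in presence of compound, 44 h infection period, cells seeded 1,000/well 4 h prior.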
# Active calls of the source: *; i = inactive; ? = inconclusive; · = not tested or not shown; ! = a repeat was not active; [ ] = another dose, or the depositor's remark. % is scaled to controls: 0 for no effect and ±100 for the full control effect.
SMILES,Vaccinia mCherry,LASV entry inh,HCMV antiviral,Marburg entry inh,Vaccinia Venus,HCV inhibitor
Cc1ccc(NC(=O)c2cccnc2)cc1S(=O)(=O)N1CCOCC1,i,-3%,-19,8%,-5%,?
Cc1ccc(CSCC(=O)N2CCN(c3ccc(F)cc3)CC2)cc1,-9%,?,-66*!,-9%,-7%,2%
CCC(NC(=O)Nc1nnc(C(F)(F)F)s1)(C(F)(F)F)C(F)(F)F,3.5µM*,7.1µM*,-105*,2.5µM*,2µM*,4.5µM*
S=C(Nc1ccccc1)Nc1nccs1,-5%,15µM*,-19,14µM*,-25%,?
CCc1ccccc1NC(=O)CCCN1C(=O)CCn2nc(-c3cn(C)c4ccccc34)cc21,-10%,-9%[46.1 µM],9,·,0%,·
Cc1ccc(C(=O)CN2/C(=C(\O)c3ccccc3)C(=O)c3ccccc3S2(=O)=O)c(C)c1,·,18µM*,·,?,·,?
COc1cccc(CN2C(=O)N(c3ccc(C)cc3)C(=O)C2CC(=O)Nc2cc(OC)cc(OC)c2)c1 (configuration not stated),-7%,?,?,·,-4%,·
O=C(CCl)Nc1ccc(Oc2cnc3ccccc3n2)cc1,·,21µM*,-104*,?,·,?
O=[N+]([O-])c1ccc(/C=N/n2c(CO)nc3ccccc32)s1,5µM*,0%,-69*,?,4µM*,10µM*
CCC(=NCCO)c1c(O)n(C2CCCCC2)c(=O)[nH]c1=O,-11%,-15%,15,4%,-6%,14%
Cc1ccccc1OCC(=O)Nc1nnc(S(=O)(=O)N(C)c2ccccc2)s1,-7%,5%[46.1 µM],14,·,-4%,·
CNc1nc2c(c(=O)n(C)c(=O)n2C)n1CCCc1ccccc1,-9%,?,?,?,-24%,11µM*
Cc1oc2ncn(CC(C)C)c(=O)c2c1C(=O)NCCCN(Cc1ccccc1)C(C)C,-16%,19%[46.1 µM],4,·,-8%,·
O=C(Nc1ccc(S(=O)(=O)N2CCCCC2c2cccnc2)cc1)c1ccc(Br)cc1 (configuration not stated),?,?,-98*,·,-27%,·
CCSCCc1nnc(NC(=O)Nc2cccc(C(F)(F)F)c2)s1,·,·,-83*,·,·,3.5µM*
Cc1ccc2c(Sc3ccc(Cl)cc3)c(C(=O)NCCC(C)C)[nH]c2c1,-12%,-13%[46.1 µM],5,-18%[46.1 µM],-12%,·
COc1ccc(C(=O)CN(Cc2ccccc2)C2=NCCS2)cc1,-12%,19%,-30,?,-5%,-23%
Ic1ccccc1CN[C@@H]1C2CCN(CC2)[C@H]1C(c1ccccc1)c1ccccc1,·,·,·,4.6µM*,·,·
Cc1cc(C)cc(NS(=O)(=O)c2ccc3c(c2)CCCN3C(=O)C2CCC2)c1,-30%,?,-30,·,-23%,·
COC(=O)c1ccc(NC(=O)CSc2n[nH]c(CC(C)C)n2)cc1,-5%,?,10,14%[46.1 µM],-6%,·
CN1C2CCC1CC(OC(c1ccccc1)c1ccccc1)C2 (configuration not stated),·,·,-32,5µM*,·,?
COC(=O)c1cccc(NS(=O)(=O)c2cccs2)c1C,·,3%,55,-8%,·,17%
Cc1ccc(C)c(N(C)S(=O)(=O)c2ccc3[nH]cc(C(=O)NCCN4CCOCC4)c(=O)c3c2)c1,-13%,?,21,?,-15%,-15%
COc1c(C(N)=O)cc(-c2ccc(Cl)cc2)cc1-c1ccc(S(N)(=O)=O)cc1,·,25µM*,·,·,·,·
O=C1Nc2ccccc2NC(c2cccc(Br)c2)=C1N(C(=O)C(=O)c1cccs1)c1ccccc1,·,·,-88*,·,·,·
SMILES,Vaccinia mCherry,LASV entry inh,HCMV antiviral,Marburg entry inh,Vaccinia Venus,HCV inhibitor
COc1ccc(N2CCN(C(=O)c3ccc(-c4nc(COc5ccccc5)c(C)o4)cc3)CC2)cc1,-2%,?,19,·,-9%,·
C[C@]12c3[nH]c4ccc(Cl)cc4c3CCN1C(=O)[C@@H](CC(=O)NCCN1CCOCC1)C[C@@H]2C(=O)N1CCOCC1,i,·,8,·,-17%,2%
CCn1c(/C=C/c2ccccc2Cl)nc2ccccc2c1=O,-27%,3%[46.1 µM],-79*,14%[46.1 µM],-13%,-18%
CC12C(=O)N(c3ccc(C(=O)N4CCOCC4)cc3)C(=O)C1C1c3ccccc3C2c2ccccc21 (configuration not stated),·,12%,-101*,20%,·,6%
CN(C)c1ccc(/C=N/Nc2nncc3ccccc23)cc1,i,?,40,?,-9%,-23%
Cc1ccccc1Nc1ncnc2c1cnn2-c1ccccc1,i,·,74,·,-10%,11µM*
O=C(Nc1ccccc1C(F)(F)F)Nc1c[nH]c(=O)[nH]c1=O,6%,17%[46.1 µM],-8,·,-2%,·
CCn1c2ccccc2c2cc(NC(=O)c3cccc([N+](=O)[O-])c3)ccc21,-22%,-15%,28,?,-29%,2.2µM*
Cc1ccc(CCNC(=O)C(CC(C)C)NS(=O)(=O)c2ccc3c(c2)oc(=O)n3C)cc1 (configuration not stated),-12%,?,-7,-2%[46.1 µM],-1%,·
Cc1ncc2c(c1CNC(=O)c1ccc3c(c1)OCO3)CCN(C(=O)c1ccoc1)C2,-10%,·,·,·,2%,·
COC(=O)CN1C(=O)CSc2ccc(S(=O)(=O)Nc3ccc(F)c(Cl)c3)cc21,-8%,-8%[46.1 µM],-7,·,-4%,·
COc1ccc(S(=O)(=O)N2CCN(C(=O)c3cc4c(s3)CCC4)CC2)cc1,i,?,-78*,0%,-15%,-13%
CCN(CC)CCN1CCn2c3c(c4cc(C)ccc42)CCCC31 (configuration not stated),·,?,?,?,·,8.9µM*
Fc1ccc(N2CCN(c3nc(-c4ccco4)cc(C(F)(F)F)n3)CC2)cc1,-6%,-43%,-5,-24%,-7%,?
Cc1cc(-c2onc(C)c2C(=O)Nc2ccc(C(F)(F)F)cc2)no1,i[7.34 µM],3%,0,0%[46.1 µM],-2%[7.34 µM],15%
OC(CNCCC1C=Nc2ccccc21)Cn1c2ccc(Cl)cc2c2cc(Cl)ccc21 (configuration not stated),20µM*,?,-39,?,?,?
C=CCNC(=S)NNC(=O)c1cccnc1,i,5%,5,19%[14.2 µM],-3%,7%
COc1cc(NC(=S)N(C)C)c(OC)cc1Cl,i,18%[46.1 µM],?,-3%[46.1 µM],0%,12%
CN(C)c1nc2cc3c(cc2cc1CN(CC1CCCO1)C(=O)/C=C/c1cccs1)OCO3 (configuration not stated),-8%,·,·,·,-6%,·
N[C@@H]1CCc2cc(O)c(O)cc2C1,·,·,·,5%,·,·
CCN(CC)c1nc2ccccc2nc1C(C#N)C(=O)NCCCOC (configuration not stated),·,-23%,0,-1%,-20%,7.1µM*
C[C@@H]1CC[C@H]2C(=O)O[C@H](COc3ccc(C(C)(C)C)cc3)CN2[C@@H]1c1ccc(Br)cc1,·,-27%[14.3 µM],·,?,·,·
O=C(NCc1nnc2n1CCN(Cc1ccnc3ccccc13)CC2)c1cccc(F)c1,-13%,·,·,·,-14%,·
CCOc1ccc(S(=O)(=O)N2CCC(N3CCN(Cc4ccc(F)cc4)C(=O)C3=O)CC2)cc1,?,-6%[46.1 µM],-6,·,-28%,·
CC1Cc2ccccc2N1c1ncnc2nc[nH]c12 (configuration not stated),i,?,·,-3%,-26%,-3%
